The sample as a whole holds a higher share of hits than the screen did.
Tg IFNy HTS – blocks Toxoplasma gondii growth in the presence of IFN-gamma. Toxoplasma gondii growth in IFN-gamma-treated host cells; active compounds read low. activity change, negative = inhibition, % (test concentration not listed). 3.8% of 69,000 active; in the data active = activity change below about -70%, passing the limit was not always enough;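 note: host cells are HeLa cells infected with Toxoplasma gondii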
An asterisk follows results filed as active; i = inactive; ! = repeats disagree.

SMILES	Tg IFNy HTS
CCN(Cc1ccc(F)cc1)C(=O)C(C)N1CCCC1=O (centres undefined)	-1
Cc1ccc(NC(=O)c2cc3cccnc3n(Cc3ccc(Cl)cc3)c2=O)cc1C	37
CC(C)CN1CCC2(CC1)C(=O)Nc1ccc(C(=O)NC3CC3)cc12	35
COCc1cncc2c1CCN(S(=O)(=O)C1CC1)C2	16
C#CC1(O)CCC2C3CCC4=CC(=O)CCC4(C)C3CCC21C (centres undefined)	-43
NCC(CC(=O)O)c1ccccc1 (centres undefined)	-1
O=C(Nc1ccc(F)cc1F)c1c(O)c2cccnc2n(Cc2ccccc2)c1=O	-22
Cc1ccc(C(=O)CN2C(=O)CN=C(c3ccc(C)cc3)c3c2sc2c3CCCC2)cc1	24
c1ccc(OCC2COCCC23CCNCC3)nc1 (centres undefined)	4
CCCN1CCC[C@@H]2Cc3[nH]ncc3C[C@H]21	-73*
Cc1ccc(CN2C[C@@H]3OCCN(c4ncccn4)[C@H]3C2)s1	-66
O=S(=O)(N[C@H]1CCO[C@]2(CCNC2)C1)C1CC1	-2
CCn1nc(C)c(CNC(C)Cc2cccc(OC)c2)c1C (centres undefined)	-1
CC1(C)C(=O)[C@@H]2O[C@@H]2[C@@]2(C)C1C[C@@H](O)[C@]1(C)C2CC[C@@]2(C)[C@H](c3ccoc3)OC(=O)C3OC321 (some centres undefined)	5
COCCN1CCC2(CC1)CN(c1cccnc1)C(=O)CO2	118
CCCCCCC(C)(C)c1ccc(C2CC(O)CCC2CCCO)c(O)c1 (centres undefined)	-79*
Cc1nn(CCNC(C)Cn2ccnc2)c(C)c1Cl (centres undefined)	-3
CC1(C)CC[C@]2(C(=O)O)CC[C@]3(C)[C@H](C(=O)C=C4[C@@]5(C)C=C(C#N)C(=O)C(C)(C)[C@@H]5CC[C@]43C)[C@@H]2C1	-79*
O=[N+]([O-])c1cc([As](=O)(O)O)ccc1O	17
Cc1ccnc(CC(C)N(C)Cc2ccc(CN(C)S(C)(=O)=O)o2)c1 (centres undefined)	-28
COc1ccc(CCNC(=O)c2cc3cccnc3n(Cc3ccccc3)c2=O)cc1OC	15
COc1ccc(CC(=O)N2CCN(Cc3ccc4c(c3)OCO4)CC2)cc1OC	13
CCOc1ccc(C2NCCc3[nH]cnc32)cn1 (centres undefined)	4
COc1ccc(C)cc1CC(=O)N(CCN(C)C)C1CCS(=O)(=O)C1 (centres undefined)	-2
Nc1cncc(-c2cccc3c2CCNC3)c1	5
SMILES	Tg IFNy HTS
O=C(CCCN1CCC2(CC1)C(=O)N(Cc1cccc(F)c1)CN2c1ccccc1)c1ccc(F)cc1	-83*!
N#Cc1cccc(NC2COC3(CCN(Cc4ccoc4)C3)C2)n1 (centres undefined)	-33
C=C1[C@@H](C)[C@H]2[C@H](Cc3ccccc3)NC(=O)[C@]23OC(=O)/C=C/[C@H](O)CCC[C@@H](C)C/C=C/[C@H]3[C@@H]1O	-98*
C[C@H]1CCC/C=C/[C@@H]2C[C@H](O)C[C@H]2[C@H](O)/C=C/C(=O)O1	-77*
CCCN(CCC)C1CCc2cccc(O)c2C1 (centres undefined)	16
CC(=O)OCC(=O)[C@H]1CC[C@H]2[C@@H]3CC[C@H]4C[C@H](O)CC[C@]4(C)[C@H]3C(=O)C[C@]12C	2
CCN1CCc2c(CNC(=O)c3nccn3C)cncc2C1	-54
COC(=O)c1cccc(CN(C)C(C)Cc2cc(C)ccn2)n1 (centres undefined)	5
Cc1cccc(CN2C[C@H]3OCCN(C)[C@H]3C2)n1	2
COCCN1CCN(Cc2cnn(C)c2)Cc2cccnc21	63
c1cnc2c(c1)CN(Cc1ccoc1)CCN2CC1CC1	-12
C/C=C(\C)C(=O)N[C@@H](c1ccccc1)[C@@H](O)C(=O)O[C@H]1C[C@@]2(O)[C@@H](OC(=O)c3ccccc3)[C@@H]3[C@]4(OC(C)=O)CO[C@@H]4C[C@H](O)[C@@]3(C)C(=O)[C@H](OC(C)=O)C(=C1C)C2(C)C	-89*
COc1ccc(/C=C/C(=O)C2C(=O)N(C)C34CCCC3C2c2ccccc2O4)cc1 (centres undefined)	13
CC(Cc1ccccc1F)NCc1ccc(C(=O)N2CCCC2)cc1 (centres undefined)	-18
Clc1ccc(COC(Cn2ccnc2)c2ccc(Cl)cc2Cl)cc1 (centres undefined)	-75*!
C[C@H]1CCCC(=O)CCC/C=C/c2cc(O)cc(O)c2C(=O)O1	-4
Cc1ccc2c(n1)N(C)CCN(S(=O)(=O)c1cn(C)cn1)C2	4
COc1ccc(CCNC(=O)c2cc3cccnc3n(Cc3ccccc3F)c2=O)cc1	33
CNC(=O)c1ccc(CN2CC=C(c3cnn(C)c3)CC2)o1	-1
CC(=O)[C@H]1CC[C@H]2[C@@H]3CC[C@H]4C[C@H](O)CC[C@]4(C)[C@H]3C(=O)C[C@]12C	17
C[C@]1(O)CC[C@H]2[C@@H]3CCC4=CC(=O)CC[C@]4(C)[C@@]3(F)[C@@H](O)C[C@@]21C	12
COCC(=O)N1C[C@@H]2CCN(Cc3c(C)noc3C)C[C@H]2C1	-6
CCOC1CC2(CCN(CC(=O)O)CC2)c2cc(OC)ccc21 (centres undefined)	3
COc1cccc(NC(=O)c2cc3cccnc3n(Cc3ccc(F)cc3)c2=O)c1	25
COCCN1CCC2(COCc3cnc(N4CCOCC4)nc32)C1 (centres undefined)	-91*
SMILES	Tg IFNy HTS
O=C(Nc1cccc(F)c1)c1cc2cccnc2n(Cc2ccc(Cl)cc2)c1=O	13
CC12CCC3C4CCCC=C4CCC3C1CCC2O (centres undefined)	-59
O=c1[nH]c2ccc(Cl)cc2c(N[C@@H]2CN3CCC2CC3)c1-c1nc2ccccc2[nH]1	-76*
CC(C)CNC(=O)c1cc2cccnc2n(Cc2ccccc2)c1=O	-94*
CN1CCC2(CCCN2C(=O)c2ccno2)CC1	47
Cc1nc(CN2CCC3(CC2)C(=O)N(C)c2ccccc23)cs1	-5
CC(=O)Nc1ccc(NC(=O)c2cc3cccnc3n(Cc3ccccc3)c2=O)cc1	41
O=C(Nc1ccccc1)N1CC2CNC(C2)C1 (centres undefined)	98
Cc1noc(C)c1CN1CC[C@H]2[C@@H]1CCN2CC(C)C	1
COc1cccc(OC)c1OCC(=O)N1CCN(Cc2ccccn2)CC1	-10
Cc1cccc(CN2C[C@H]3CN(c4ccsc4)C(=O)[C@@H]3C2)n1	-12
CC(C)CCCC1(C)C=Cc2c(O)c3c(c(CCC(C)C)c2O1)OC12C(CC4CC1C(C)(C)OC2(CCC(C)C(=O)O)C4O)C3=O (centres undefined)	4
CC(C)CN1C[C@H]2CN(Cc3ccncc3)C(=O)[C@@H]2C1	5
CC(=O)N1C[C@H]2CN(CC3CC3)C[C@@H]2c2ccccc21	i
CCN1C[C@@H]2N(c3ncccn3)CCC[C@@]2(C(=O)NCC2CC2)C1	10
CN(CCc1ccccc1)C1CCCN(C(=O)Cc2c[nH]c(=O)n(C)c2=O)C1 (centres undefined)	2
COc1cccc2c1C(=O)c1c(O)c3c(c(O)c1C2=O)C[C@@](O)(C(=O)CO)C[C@@H]3O[C@H]1C[C@H](N2CCO[C@H](OC)C2)[C@H](O)[C@H](C)O1	-81*
O=C(NCc1ccccc1Cl)c1c(O)c2cccnc2n(Cc2ccccc2)c1=O	-108*
COc1ccc2c(c1)C1(CCN(C(=O)c3cnc4ccccc4n3)CC1)CC2CC(=O)O (centres undefined)	1
N#CC(C#N)=Cc1ccc([N+](=O)[O-])c(O)c1	13
C[C@]12CC[C@@H]3c4ccc(O)c(O)c4CC[C@H]3[C@@H]1CC[C@@H]2O	35
Cc1cc(C)c2c(CC(=O)N(CCN(C)C)C3CCS(=O)(=O)C3)c(C)[nH]c2c1 (centres undefined)	140
